Our source for the inhibition values is PubChem BioAssay AID652162 (Broad Institute, 2013).

The structures appear in SMILES notation. Out of some 350,000 compounds screened, about 840 (0.24%) were called active. No stated cut-off is given here; in the data, active means inhibition above about 10%; inactive means the rest. Shown is part of a subset that was picked to be rich in actives.

In this experiment the target is Toxin B (Clostridioides difficile) (UniProt P18177). Description: TcdB glycohydrolase inhibitors, primary screen, biochemical, single point, plate reader (AID 652162). The conditions noted are these: TcdB glycohydrolase enzymatic assay, at 9.99 µM, stronger effect = higher value.
Toxin B (Clostridioides difficile), sequence (P18177 whole entry, looked up): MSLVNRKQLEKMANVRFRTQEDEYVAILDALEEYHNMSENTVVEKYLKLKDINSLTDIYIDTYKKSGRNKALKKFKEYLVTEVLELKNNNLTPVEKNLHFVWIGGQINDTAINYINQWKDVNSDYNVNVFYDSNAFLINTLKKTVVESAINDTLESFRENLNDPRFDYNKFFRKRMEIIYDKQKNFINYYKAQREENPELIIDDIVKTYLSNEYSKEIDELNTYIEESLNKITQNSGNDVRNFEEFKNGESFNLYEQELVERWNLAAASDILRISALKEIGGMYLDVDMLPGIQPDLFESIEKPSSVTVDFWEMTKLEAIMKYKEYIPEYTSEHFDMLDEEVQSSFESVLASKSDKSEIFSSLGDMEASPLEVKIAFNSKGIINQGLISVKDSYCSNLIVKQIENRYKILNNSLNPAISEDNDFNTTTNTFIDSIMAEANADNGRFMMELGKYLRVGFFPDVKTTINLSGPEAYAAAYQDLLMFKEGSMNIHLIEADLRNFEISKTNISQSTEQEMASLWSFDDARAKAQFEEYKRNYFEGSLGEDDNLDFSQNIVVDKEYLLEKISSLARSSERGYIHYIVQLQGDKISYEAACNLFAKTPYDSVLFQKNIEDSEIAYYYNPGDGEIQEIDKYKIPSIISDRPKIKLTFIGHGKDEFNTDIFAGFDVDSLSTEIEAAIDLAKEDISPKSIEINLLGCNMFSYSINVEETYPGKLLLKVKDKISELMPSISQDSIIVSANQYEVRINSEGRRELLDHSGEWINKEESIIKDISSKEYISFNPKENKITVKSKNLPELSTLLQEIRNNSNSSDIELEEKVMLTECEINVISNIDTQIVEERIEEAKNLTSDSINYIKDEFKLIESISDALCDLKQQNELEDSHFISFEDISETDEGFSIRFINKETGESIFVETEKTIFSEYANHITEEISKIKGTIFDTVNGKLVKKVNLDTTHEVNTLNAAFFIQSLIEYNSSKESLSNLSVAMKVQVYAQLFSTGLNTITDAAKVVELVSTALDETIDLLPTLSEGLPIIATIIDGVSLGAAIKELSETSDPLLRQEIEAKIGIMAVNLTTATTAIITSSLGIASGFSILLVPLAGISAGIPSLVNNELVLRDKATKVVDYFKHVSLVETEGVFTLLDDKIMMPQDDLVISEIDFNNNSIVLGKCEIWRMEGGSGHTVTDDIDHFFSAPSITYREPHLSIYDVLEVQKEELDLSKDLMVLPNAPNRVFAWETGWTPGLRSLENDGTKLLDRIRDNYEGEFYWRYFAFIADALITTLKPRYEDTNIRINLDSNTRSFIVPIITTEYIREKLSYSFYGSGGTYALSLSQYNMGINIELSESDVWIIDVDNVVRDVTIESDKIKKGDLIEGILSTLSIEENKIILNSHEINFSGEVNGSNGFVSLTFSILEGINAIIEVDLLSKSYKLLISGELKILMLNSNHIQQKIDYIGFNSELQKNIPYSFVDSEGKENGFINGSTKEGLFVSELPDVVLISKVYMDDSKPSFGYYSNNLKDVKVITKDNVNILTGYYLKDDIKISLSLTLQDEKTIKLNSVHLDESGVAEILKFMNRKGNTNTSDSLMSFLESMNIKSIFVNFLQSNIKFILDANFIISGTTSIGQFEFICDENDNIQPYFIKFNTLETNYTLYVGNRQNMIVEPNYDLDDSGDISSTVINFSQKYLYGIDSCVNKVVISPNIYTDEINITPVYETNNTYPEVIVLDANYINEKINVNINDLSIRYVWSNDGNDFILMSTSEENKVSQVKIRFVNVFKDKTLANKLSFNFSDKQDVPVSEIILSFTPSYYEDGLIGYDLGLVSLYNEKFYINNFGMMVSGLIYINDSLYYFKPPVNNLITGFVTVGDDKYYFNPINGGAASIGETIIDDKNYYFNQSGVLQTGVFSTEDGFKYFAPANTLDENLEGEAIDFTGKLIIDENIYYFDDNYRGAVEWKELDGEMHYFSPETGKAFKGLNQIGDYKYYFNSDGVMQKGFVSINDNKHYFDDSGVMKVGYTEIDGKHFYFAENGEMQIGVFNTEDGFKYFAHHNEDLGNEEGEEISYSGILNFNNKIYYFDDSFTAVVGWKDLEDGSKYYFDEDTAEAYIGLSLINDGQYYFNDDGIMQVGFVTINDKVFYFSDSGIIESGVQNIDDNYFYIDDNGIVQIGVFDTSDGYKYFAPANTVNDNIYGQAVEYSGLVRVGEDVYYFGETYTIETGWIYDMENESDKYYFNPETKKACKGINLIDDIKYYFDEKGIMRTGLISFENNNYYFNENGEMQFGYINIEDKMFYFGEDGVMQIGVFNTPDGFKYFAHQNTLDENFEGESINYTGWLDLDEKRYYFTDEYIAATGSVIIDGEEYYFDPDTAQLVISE
The term inhibition denotes the change of the read-out against control, counted positive when it falls. For the compound `Cn1cnc(CCNC(=O)C[C@H]2CC[C@@H]3[C@H](COC[C@H](O)CN3C(=O)C3CC3)O2)c1`, the inhibition was -0.073% (inactive). To `CO[C@@H]1CN(C)C(=O)c2cc(NC(C)=O)ccc2OC[C@H](C)N(Cc2ccccc2F)C[C@@H]1C` belongs -0.886% (inactive). Consider `CC(Oc1ccc(Br)cc1)C(=O)NC1CCCCCC1` (stereo unspecified), for which the inhibition is 2.69% (inactive). Next, `C=CCn1c(SCc2ccccc2)nc2c1c(=O)[nH]c(=O)n2C`: 1.32% (inactive); `COc1ccccc1NC(=O)N1CC(=O)N2[C@H](C1)[C@H](c1ccc(C#Cc3ccccc3)cc1)[C@@H]2CO`: 0.309% (inactive). Consider `COc1ccc(C(C)NC(=O)C23CC4CC(CC(C4)C2)C3)cc1` (stereo unspecified), for which the inhibition is 0.441% (inactive).

For `Nc1nnn(CC(=O)N/N=C/c2ccccc2)n1`, the inhibition was 1.05% (inactive). As for `C[C@@H]1CN([C@@H](C)CO)C(=O)c2cc(-c3ccc(F)cc3)cnc2O[C@@H]1CN(C)Cc1ccc(C(=O)O)cc1`, the inhibition is -1.74% (inactive). Regarding `COc1ccc(NC(=O)N(C)C[C@@H]2Oc3c(NC(=O)c4ccc(-c5nccs5)cc4)cccc3C(=O)N([C@H](C)CO)C[C@@H]2C)cc1`, the inhibition is 0.889% (inactive). Consider `COC(=O)Cc1ccc(NC(=S)NCc2ccco2)cc1`, for which the inhibition was 16% (active). Regarding `COC(=O)CN1C(C)=Nc2ccc(Br)cc2C1c1ccccc1` (stereo unspecified), the inhibition is 55.6% (active). In the case of `N#C[C@H]1N[C@H](CO)[C@H]1c1ccc(-c2cccc(F)c2)cc1`, the inhibition is -1.58% (inactive).

`CN(C)C(=O)c1ccc(-c2ccc([C@H]3[C@H](CO)N4CCCCN(S(C)(=O)=O)C[C@@H]34)cc2)cc1`: the inhibition was -1.71% (inactive).

Turning to `C[C@H]1CN([C@@H](C)CO)C(=O)c2cc(NS(=O)(=O)c3ccc(F)cc3)ccc2O[C@H]1CN(C)CC1CC1`, the inhibition is -1.14% (inactive). To `COc1cccc(OC)c1C(=O)NC(=S)NCc1ccco1` belongs 1.13% (inactive); to `O=C(N[C@H]1C=C[C@@H](CC(=O)N2CCc3ccccc3C2)O[C@@H]1CO)C1CCOCC1`, 1.24% (inactive). To `O=C(c1ccc(N2CCOCC2)c([N+](=O)[O-])c1)N1CCN(c2ccccc2F)CC1` belongs 10.3% (active); to `O=C(NC[C@H]1[C@@H](c2ccccc2)[C@H](CO)N1CC1CC1)c1cccnc1`, -2.13% (inactive). Consider `CN(CCOc1ccccc1)Cc1nc2cc(Cl)ccc2c(=O)[nH]1`, for which the inhibition was -0.715% (inactive). As for `Cc1ccccc1-n1c(SCC(=O)Nc2cccc3ccccc23)nc(O)cc1=O`, the inhibition is 1.39% (inactive). With `Cc1noc(C)c1S(=O)(=O)Nc1ccc2c(c1)C(=O)N([C@@H](C)CO)C[C@H](C)[C@@H](CN(C)C)OCCCC[C@@H](C)O2`, the inhibition is -1.17% (inactive). As to `CCS(=O)(=O)Nc1ccc2c(c1)C(=O)N(C)C[C@@H](OC)[C@@H](C)CN(C(=O)COC)[C@H](C)CO2`, the inhibition was -1.04% (inactive). With `C[C@@H]1CN([C@H](C)CO)C(=O)c2cc(C3=CCCC3)cnc2O[C@H]1CN(C)C`, the inhibition is 0.146% (inactive).

With `COc1cccc2cc(C(=O)NCc3ccc(C)cc3)c(=N)oc12`, the inhibition was 0.357% (inactive). On to `CCC1(CC)C(=O)C2=C3C1[C@H](C(=O)OC)C=C(C(=O)OC)C[C@H]3[C@H]1C(=O)N(Cc3ccccc3)C(=O)[C@H]1[C@H]2C` (stereo partly specified), for which the inhibition was 0.94% (inactive). Take `O=C(C[n+]1ccccc1)N/N=C/c1ccc(O)cc1`: the inhibition is 11.1% (active). Next, `CC(C)NC(=O)N(C)C[C@@H]1Oc2ccc(NS(=O)(=O)c3ccccc3)cc2C(=O)N([C@@H](C)CO)C[C@H]1C`: 1% (inactive); `O=C(NNC(=O)c1csc(-c2cccnc2)n1)Nc1ccc(Cl)cc1`: 0.087% (inactive); `CCCC(=O)N1CC2(CCN(C(=O)C3CC3)CC2)c2c(n(C)c3cc(OC)ccc23)[C@H]1CO`: -0.231% (inactive).

For `COCc1cn(CC[C@H]2CC[C@H](NC(=O)Nc3ccc4c(c3)OCO4)[C@@H](CO)O2)nn1`, the inhibition is 0.036% (inactive).

As to `COCC(=O)Nc1ccc2c(c1)[C@H]1C[C@H](CC(=O)NCc3ccc(OC)cc3)O[C@@H](CO)[C@H]1O2`, the inhibition is 1.91% (inactive). Regarding `CN(C)c1ccc(C(=S)N2CCN(C(=S)Nc3ccc(Cl)cc3)CC2)cc1`, the inhibition is 17.4% (active).

For the compound `C[C@H]1CN([C@@H](C)CO)C(=O)Cc2cc(N(C)C)ccc2O[C@@H]1CN(C)S(=O)(=O)c1ccc(F)cc1`, the inhibition is -6.02% (inactive).

For the compound `C[C@H]1CN([C@@H](C)CO)C(=O)c2cc(NS(=O)(=O)c3ccccc3)ccc2O[C@@H]1CN(C)C(=O)NC1CCCCC1`, the inhibition was 3.22% (inactive). On to `Cc1cccn2c(CNCC(C)Oc3cccnc3)c(C(=O)N3CCOCC3)nc12` (stereo unspecified), for which the inhibition was -0.924% (inactive).

For `Nc1ccccc1-c1nc2ccncc2[nH]1`, the inhibition is 12.2% (active). To `Cc1noc(C)c1S(=O)(=O)Nc1ccc2c(c1)CC(=O)N([C@@H](C)CO)C[C@@H](C)[C@H](CN(C)S(=O)(=O)c1cccs1)O2` belongs 1.18% (inactive); to `O=C(c1cnccn1)N1CC(=O)N2[C@H](C1)[C@H](c1ccc(/C=C/c3ccccc3)cc1)[C@@H]2CO`, 0.636% (inactive); to `C/C(=N\NC(=O)CSc1nc2ccccc2c(=O)n1-c1ccccc1C)c1cccs1`, 11.8% (active). Regarding `O=C(NNC(=O)C1CCC1)c1ccccc1`, the inhibition is 1.5% (inactive).

As for `CO[C@@H]1CN(C)C(=O)c2cc(NC(C)=O)ccc2OC[C@H](C)N(Cc2ccccn2)C[C@H]1C`, the inhibition was 0.576% (inactive). To `C[C@H]1CN([C@@H](C)CO)C(=O)c2cc(C#Cc3ccccc3F)cnc2O[C@@H]1CN(C)C(=O)C1CC1` belongs -2.35% (inactive).

With `O=C(Cc1ccccn1)N[C@H]1CC[C@H](CCn2cc(-c3ccc(F)cc3)nn2)O[C@H]1CO`, the inhibition was -7.26% (inactive).

Turning to `Cc1cc(C)nc(Nc2n[nH]c(-c3ccccc3N)n2)n1`, the inhibition was -0.68% (inactive). On to `Cc1ccc(C)c(OCC(=O)NNC(=O)C2CCC2)c1`, for which the inhibition was 1.49% (inactive). Regarding `Cc1ccc(-c2ccc(=O)n(Cc3ccc(F)cc3Cl)n2)cc1`, the inhibition is 0.329% (inactive).
